From PubChem
VACV mCherry inh: qHTS for Stage-Specific Inhibitors of Vaccinia Orthopoxvirus: mCherry Reporter Primary qHTS | 310,000 compounds, 0.63% hits | AID 720579, 2013 | Vaccinia virus mCherry reporter infection, fluorescence | Potency, µM (titrated, usually from 36.5 µM), for the others: at the top dose activity change, negative = inhibition, actives largely listed as inhibitors; calls by dose curve; tested in A549 cells; further: nearly all actives have a fitted effect of over 35% in size
VACV Venus inh: qHTS for Stage-Specific Inhibitors of Vaccinia Orthopoxvirus: Venus Reporter Primary qHTS. AID 720580, 2013. Vaccinia virus Venus reporter expression, fluorescence. 330,000 compounds, 0.46% hits. Potency, µM (titrated, usually from 36.5 µM), without a hit: at the top dose activity change, negative = inhibition, actives largely listed as inhibitors; calls by dose curve; tested in A549 cells; further: nearly all actives have a fitted effect of over 30% in size
HCV inhibitor: qHTS Assay for Inhibitors of Hepatitis C Virus (HCV) | 340,000 compounds, 3.4% hits | Potency, µM (highest dose often 41.8 µM), for the others: top-dose activity change, negative = inhibition, actives largely listed as inhibitors | Huh7.5.1 HCVcc-Cre infection, luciferase reporter, 44 h; active means well fitted inhibition curve with a large enough effect; inconclusive means small, poorly fitted or top-dose-only effect, or another doubt; inactive means no such curve, though single readings can be large or run the other way
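Whole-lifecycle infectious HCVcc-Cre system; cells 1,000/well, compound then virus (~0.5 moi) added 4 h after plating, 44 h culture. Luciferase read 15 sec following 15 min substrate incubation, room temp.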
The depositor's hits bear a star; i = inactive; ? = inconclusive; nt = not tested or not shown; ! = not active in a repeat. A selection: hits, their analogues and other compounds. The true share with any hit is near 3.3%. On the % scale 0 is the no-effect control and ±100 the full control effect; potency means the concentration at half of the fitted maximal effect.

SMILES	VACV mCherry inh	VACV Venus inh	HCV inhibitor
COc1cccc(NC(=O)NC2(C(=O)N3CCN(C)CC3)CCCCC2)c1	-5.5%	-5.5%	15.7%
CCCCn1c(SCN2C(=O)c3ccccc3C2=O)nc2cc(S(N)(=O)=O)ccc21	nt	-12.9%	21.3%
CSc1ccc(-c2ccc3c(c2)CC(CNC(=O)Cn2nc(C)nc2C)O3)cc1 (stereo not given)	-14.3%	-5.4%	nt
COc1cc2cc(C(=O)N(C)C3CCS(=O)(=O)C3)[nH]c2cc1OC (stereo not given)	nt	nt	11.7%
COC(=O)c1ccc2c(c1)N(C)S(=O)(=O)c1cnc(SCC(=O)C(C)(C)C)nc1-2	i	27.5%	3.2%
c1ccc(-c2nnc(-c3ccccn3)nc2NC2CCCCC2)cc1	3.55µM*	?	1.58µM*
Cc1ccc(C2CC(c3cccs3)=NN2C(=O)CCl)cc1 (stereo not given)	?	-11.2%	2.82µM*
COc1ccc(OC)c(NC(=O)c2nc(SCc3ccccc3F)ncc2Cl)c1	?	-24.6%	nt
CCOC(=O)c1c(C)n(C)c2cc(-c3ccc(C)cc3)c(O)cc12	-19.9%	-6.9%	?
CCN1C(=O)[C@H]2[C@@H](c3ccc(OC)cc3)N3C(=O)CN(CC4CC4)C(=O)[C@@]3(C)[C@H]2C1=O	-18.6%	0.8%	10µM*
COC(=O)C1CCN(S(=O)(=O)c2cc3c4c(c2)CCN4C(=O)CC3)CC1	-14.8%	-11.2%	7.5%
Cc1ccccc1NC(=O)CN1C(=O)CSc2ccc(S(=O)(=O)N3CCCCC3)cc21	nt	nt	-2.8%
COc1cc(/C=N/Nc2cccc3cccnc23)cc(OC)c1O	-11.0%	-9.1%	22.4µM*
CC(C)Oc1ccccc1C1CC(=O)Nc2cc3c(cc21)OCO3 (stereo not given)	nt	nt	11.2µM*
CCOC(=O)c1ccc2[nH]c3ccccc3c2c1	-3.5%	-5.7%	?
C[C@H]1CN([C@@H](C)CO)C(=O)Cc2cc(NS(C)(=O)=O)ccc2O[C@@H]1CN(C)Cc1ccc(Cl)c(Cl)c1	-11.7%	-28.3%	?
CCOC(=O)c1c(C)[nH]c2cc(Br)c(OC)cc12	nt	-17.6%	5.62µM*
c1ccc(-c2nnc(CN3CCCc4ccccc43)o2)cc1	-13.1%	-6.1%	?
CCCCOc1cccc(C(=O)Nc2ccc3oc(-c4cccnc4)nc3c2)c1	-19.6%	-15.4%	nt
COCCn1c(CN(C)Cc2ccccc2)nc2c1c(=O)n(C)c(=O)n2C	i	-13.6%	?
CCNS(=O)(=O)c1ccc(CCC(=O)O)cc1	i	-7.6%	10µM*
COC(=O)C1=C(c2ccc(Cl)c(C(F)(F)F)c2)C[C@@H]2CC[C@H]1N2C(=O)N1CCC(O)(c2ccc(Cl)cc2)CC1	-20.5%	?	10µM*
O=C(Cn1c(=O)n(Cc2ccccc2)c(=O)c2sc3ccccc3c21)Nc1ccc(F)cc1	-21.4%	-28.2%	nt
COc1ccccc1C(=O)NNc1ncc(C)s1	-11.9%	-11.6%	8.4%
CC(=O)Nc1ccc(S(=O)(=O)NC2(C(F)(F)F)C(=O)Nc3c2c(=O)[nH]c(=O)n3-c2cccc(Cl)c2)cc1 (stereo not given)	-5.7%	0.0%	nt
SMILES	VACV mCherry inh	VACV Venus inh	HCV inhibitor
O=[N+]([O-])c1cc(S(=O)(=O)NCCCN2CCOCC2)ccc1Cl	-23.1%	-22.6%	10µM*
O=C(COc1ccc(F)cc1)OCc1cc(=O)n2nc(-c3cccs3)sc2n1	-6.4%	-2.6%	nt
COc1cc(NC(=O)CSc2ccc(-c3ccccn3)nn2)cc(OC)c1	11.2µM*	?	?
O=C(CSc1nnc(-c2ccccc2)o1)N1CCCC1	i	-7.0%	-18.0%
COc1ccccc1C1CN(Cc2cccnc2)Cc2ccccc2O1 (stereo not given)	-11.9%	5.8%	nt
CCc1ccccc1-n1cnc2cc(C(=O)NC3CCCCCC3)ccc21	-16.3%	-7.7%	nt
Cc1cccc(C(=O)NC(=S)Nc2ccc(N3CCOCC3)cc2)c1	-27.1%	-21.2%	-19.5%
CC1CCC(C(C)C)C(OC(=O)Cn2c(-c3ccc(Br)cc3)[n+](C)c3ccccc32)C1 (stereo not given)	11.2µM*	12.6µM*	?
COc1cccc(-c2nc3c(c(SCc4ccccc4)n2)Cc2c(CO)cnc(C)c2O3)c1	-9.0%	-1.6%	nt
CC(=O)NCCCc1ccc(C(=O)COC(=O)CNC(=O)c2ccc3ccccc3c2)cc1	-5.6%	-9.4%	nt
Cc1ccc(C(=O)Nc2cccc(C(F)(F)F)c2)cc1NC(=O)c1c[nH]c2cc(C(F)(F)F)ccc2c1=O	-11.0%	-8.5%	31.4%
CC(=O)c1cccc(CN2CCC(C(=O)Nc3cccc(-c4ccn[nH]4)c3)CC2)c1	-3.9%	-16.6%	6.31µM*
O=C(c1ccccc1)c1ccc2nc(-c3ccc(NC(=O)c4ccccc4Br)cc3)[nH]c2c1	-23.2%	-24.8%	25.1µM*
O=C(CCN1CCc2ccccc2C1)c1ccc2c(c1)OCCO2	nt	nt	10µM*
Cc1ccc(Cl)cc1NC(=O)CC(O)(C(F)(F)F)C(F)(F)F	?	28.2µM*	22.4µM*
COC(=O)[C@]12CCCCC=C1N(Cc1ccc(Cl)cc1Cl)C(=O)[C@H](CC(=O)NCc1cccs1)C2	5.6%	10.7%	nt
COc1cccc(CNCCc2c[nH]c3ccccc23)c1OCc1ccccc1	-29.7%	?	10µM*
CCOC(=O)Cn1c(=N)n(Cc2ccc(C(C)(C)C)cc2)c2ccccc21	-12.9%	-2.5%	nt
COc1ccccc1N1CCN(C(=O)c2sc3nc(-c4ccccc4)cn3c2C)CC1	?	?	11.2µM*!
Clc1ccc(-c2ccnc(-n3cccc3)n2)s1	i	-13.4%	-22.5%
COc1ccccc1C(=O)NC(=S)Nc1cccnc1Cl	-3.9%	-0.5%	11.2µM*
COc1cc(=O)n2c(c1C(=O)N(C)Cc1nccs1)CCN(Cc1cccc(F)c1F)CC2	-5.5%	-0.5%	nt
Cc1cc(C(=O)COC(=O)c2ccccc2Br)c(C)n1CC1CCCO1 (stereo not given)	-23.3%	3.7%	?
C=CCNc1nc(C(F)(F)F)nc2c1nnn2Cc1ccccc1Cl	nt	nt	0.8%
COc1ccccc1CCC(=O)O	-9.0%	-6.1%	nt
SMILES	VACV mCherry inh	VACV Venus inh	HCV inhibitor
COc1ccc(-c2c(C)nn3c(C(F)(F)F)cc(C)nc23)cc1	-6.4%	-29.6%	nt
COc1ccccc1C1CN(Cc2c(C)nc3sccn23)Cc2ccccc2O1 (stereo not given)	-12.3%	1.1%	nt
O=C(NNc1c2ccccc2nc2ccccc12)c1ccccc1Cl	nt	nt	4.47µM*
COc1ccc(CN(C)C(=O)c2cc(S(=O)(=O)N3CCOCC3)ccc2N2CCCC2)cc1	-13.9%	-11.7%	3.3%
COc1ccc(CCNC(=O)N[C@@H](Cc2ccccc2)C(=O)O)cc1	nt	nt	12.4%
COc1ccc(-c2nnc(SCc3ccccn3)n2C)cc1	-20.0%	-8.8%	15.9%
COc1cccc(C(=O)Nc2ccc(C(=O)OCc3cc(=O)n4cc(C)sc4n3)cc2)c1	i	-18.3%	nt
CCCOc1ccc(-c2cccc(NS(=O)(=O)c3cc(OC)ccc3OC)c2)nn1	-13.0%	-18.5%	nt
COc1ccc(NC(=O)CN(C)C(=O)c2ccc(S(=O)(=O)Nc3ccccc3C)cc2)cc1	-19.8%	-18.5%	11.0%
COc1ccc(NC(=O)C2CC(c3c(F)cccc3Cl)=NO2)cc1 (stereo not given)	nt	nt	-3.8%
Cc1ccc(S(=O)(=O)N2CCC(C(=O)NCCN3CCOCC3)CC2)cc1	-14.2%	-1.1%	nt
